The experiment concerns the target Torsin-1A-interacting protein 1 (Homo sapiens) (UniProt Q5JTV8). Kind of experiment: LAP1 binders from COS7 cell lysate, primary screen, small-molecule microarray, 635/667 nm fluorescence (AID 1116). As to conditions: COS7-hLAP1 lysate binding, 635 nm fluorescence, higher = more signal.
Torsin-1A-interacting protein 1 (Homo sapiens), sequence (Q5JTV8 whole entry, looked up): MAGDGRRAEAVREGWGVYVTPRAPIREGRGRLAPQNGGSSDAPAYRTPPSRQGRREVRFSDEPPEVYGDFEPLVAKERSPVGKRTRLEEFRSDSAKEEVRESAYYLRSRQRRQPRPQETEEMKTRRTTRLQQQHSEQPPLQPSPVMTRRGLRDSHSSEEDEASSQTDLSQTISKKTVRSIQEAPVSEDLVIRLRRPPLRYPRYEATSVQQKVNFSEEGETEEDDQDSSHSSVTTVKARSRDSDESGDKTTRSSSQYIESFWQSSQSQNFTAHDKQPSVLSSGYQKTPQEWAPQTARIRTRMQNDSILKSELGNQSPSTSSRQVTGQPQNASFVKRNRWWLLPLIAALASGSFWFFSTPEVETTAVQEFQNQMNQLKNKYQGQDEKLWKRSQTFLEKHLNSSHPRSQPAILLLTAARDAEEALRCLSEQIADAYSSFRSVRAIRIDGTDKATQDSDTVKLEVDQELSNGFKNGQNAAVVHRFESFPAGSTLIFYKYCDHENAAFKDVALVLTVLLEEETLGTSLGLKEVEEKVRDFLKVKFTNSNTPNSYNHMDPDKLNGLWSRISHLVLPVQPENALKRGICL
On to `COC(=O)c1nc2oc1CC[C@@H](CO)NC(=O)N(C)Cc1cnnn1C[C@H](Cc1ccccc1)NC2=O`, for which the composite z-score was determined as 0.122.
As for `CCOC(=O)C1=CC[C@@H](c2cccc(Cl)c2)N(S(=O)(=O)c2ccc(C)cc2)C1`, the figure is 2.68; as for `C=C(COC)/C(=C/C[C@H](OC(=O)c1ccncc1)c1ccccc1OCCO)c1cnc2ccccc2c1`, 0.0493.
Consider `C[C@@H]1ON(c2ccc(C(=O)OC(C)(C)C)cc2)[C@H](c2ccc(O)cc2)[C@H]1C(=O)N1C(=O)OC[C@H]1Cc1ccccc1`, for which the composite z-score came to 0.848.
To `CC(C)N1C(=O)C[C@@](C(=O)NCCCN(C)C)(c2ccc([N+](=O)[O-])cc2)[C@H]1c1ccc(CO)cc1` belongs 0.0945; to `COC(=O)C(CC#Cc1ccc2c(c1)[C@]1(C(=O)N2)[C@H](C(=O)N2CCN(c3ncccn3)CC2)[C@H]2C(=O)O[C@H](c3ccccc3)[C@H](c3ccccc3)N2[C@@H]1c1ccc(OCCO)cc1)C(=O)OC`, 0.624; to `CN(C)CCCNC(=O)[C@@]1(C)c2ccccc2C(=O)N(Cc2ccccc2)[C@H]1c1ccc(CO)cc1`, -0.281.
To `CC(C)C(=C=CC[C@H](O)c1cccc(OCCO)c1)C[C@H](O)c1cc(Cl)cc(Cl)c1O` belongs 0.488.
To `COCCCNC(=O)[C@@]1(Cc2ccccc2N=[N+]=[N-])N=C(c2ccc(OCCCO)cc2)O[C@H]1c1ccccc1` belongs 1.63.
Consider `COc1ccc([Si](C)(C)[C@@H]2[C@@H](CC(=O)N3Cc4ccccc4C[C@H]3CO)O[C@]3(C(=O)N(Cc4cccc(N5C(=O)c6cccc7cccc5c67)c4)c4ccccc43)[C@H]2C)cc1`, for which the composite z-score amounted to 0.83.
Take `COc1ccc([Si](C)(C)[C@@H]2[C@@H](CC(=O)N(CCO)Cc3ccccc3)O[C@]3(C(=O)N(Cc4cccc(N5CCOC5=O)c4)c4ccccc43)[C@H]2C)cc1`: the composite z-score amounted to 0.861.
To `CC(=O)c1ccc(C(O)C2C=CC3C(=O)N(c4ccccc4)C(=O)C3N2Nc2ccc(C#N)cc2)cc1` (stereo not drawn) belongs 0.142; to `COC1OC[C@]2(C)[C@H]3C4=C(CN2C(=O)OC(C)(C)C)[C@H](C)C(CO)C(CO)C4CC[C@@H]13` (stereo partly drawn), 2.14.
`COCCCNC(=O)[C@@]1(Cc2ccccc2CN=[N+]=[N-])N=C(c2ccc(OCCCO)cc2)O[C@H]1c1ccccc1`: the composite z-score came out at 1.62.
To `COc1cc(CO)cc(I)c1O[C@H]1C=C(C(=O)NCCO)C[C@@H](NCc2ccc(F)cc2)[C@@H]1O` belongs 0.0217.
To `C=CCC(OC(C)=O)[C@@H]1[C@@H](N(Cc2cccc3ccccc23)C(=O)Cc2ccc(F)cc2)c2cc(OCCCO)ccc2N1C(=O)c1ccc2ccccc2n1` (stereo partly drawn) belongs 0.0149; to `[N-]=[N+]=Nc1ccccc1[C@H]1OC(c2ccc(OCCCO)cc2)=N[C@@]1(Cc1ccccc1)C(=O)N1CCCCC1`, 2.12; to `O=C(NCc1ccccc1)[C@@H]1c2ccccc2C(=O)N(Cc2ccccc2C(F)(F)F)[C@H]1c1ccc(CO)cc1`, -0.934.
To `CC=CC(O)C1C=CC2C(=O)N(c3ccccc3)C(=O)C2N1Nc1ccccc1F` (stereo not drawn) belongs 0.0757; to `O=C1O[C@H](c2ccccc2)[C@H](c2ccccc2)N2[C@H]1[C@@H](C(=O)O)[C@]1(C(=O)Nc3ccc(C#CC4=CCCCC4)cc31)[C@H]2c1ccc(O)cc1`, 0.499.
Compound `C=CCOC(=O)[C@H]1[C@@H]2C(=O)O[C@@H](c3ccccc3)[C@@H](c3ccccc3)N2[C@@H](c2ccc(OCCOC(=O)[C@@H]3C[C@@H]4C(=O)N5CCC[C@H]5C(=O)N4[C@@H]3c3ccc(O)cc3)cc2)[C@]12C(=O)Nc1ccc(I)cc12` gave a composite z-score of 0.521.
As for `CCCC[C@@H]1C[C@H]1[C@@H](NC(=O)c1ccccc1)c1ccc(C(F)(F)F)cc1`, the figure is -0.309; as for `C=C(C)c1cc2c(c(CCCCCC)n1)[Si](C(C)C)(C(C)C)OC2`, -1.07.
As for `COC(=O)[C@@]1(Cc2ccc(OC)cc2)[C@@H]2C(=CC(=O)[C@H]2CC(=O)C(=O)N(C)C)CN1C(=O)c1ccccc1`, the figure is 0.755.
`COC(=O)c1cn(C[C@@H](Cc2ccccc2)NC(=O)N[C@H](CO)CCc2oc(C(C)=O)c(C(=O)OC)c2C(=O)OC)nn1`: the composite z-score was 0.862.
To `COCCOC(=O)N1C(=O)[C@@]2(c3cc(C#CC4(O)CCCCCC4)ccc31)[C@H](c1ccc(O)cc1)N1[C@H](c3ccccc3)[C@H](c3ccccc3)OC(=O)[C@H]1[C@@H]2C(=O)NC[C@H](O)c1ccccc1` belongs 1.6; to `C=C(C)C1CCC(C(O)C2C=CC3C(=O)N(C)C(=O)C3N2N2CCCCC2)CC1` (stereo not drawn), 0.555.
In the case of `CC(C)(C)N1CC=CC23O[C@@H]4C=CCOC(=O)[C@@H]4[C@H]2C(=O)N(CCCCCCO)[C@@H]3C1=O` (stereo partly drawn), the composite z-score is -0.252.

The values above are taken from PubChem BioAssay.
